Data on 40 molecules can be found in PubChem BioAssay (Tox21).

Results filed as inconclusive are left out. Where a call stands in place of a potency, no number is given. The source made the active and inactive calls. The call rests on the fitted dose curve; in most records, active means well fitted cell-killing curve with a large enough effect in the repeat runs; inconclusive means weak or mixed curves; inactive means no such curve, though single readings can be large or run the other way.

The nature of this assay: qHTS assay to identify small molecule agonists of the peroxisome proliferator-activated receptor delta (PPARd) signaling pathway - cell viability counter screen (AID 743211). Further: nearly all actives have a fitted effect of over 55% in size. The note with it: PPARd-bla HEK293H viability, CellTiter-Glo luminescence, 17 h; series mostly up to 62.6 µM. The source says:
U.S. Tox21 Program National Center for Advancing Translational Sciences [NCATS] NIH Chemical Genomics Center [NCGC] U.S. Environmental Protection Agency [EPA] National Institutes of Environmental Health Sciences [NIEHS] National Toxicology Program [NTP] U.S. Food and Drug Administration [FDA] Tox21 Assay Overview: The peroxisome proliferator-activated receptors (PPARs) are lipid-activated transcription factors of the nuclear receptor superfamily with three distinct subtypes namely PPAR alpha, PPAR delta (PPARd) and PPAR gamma. All these subtypes heterodimerizes with Retinoid X receptor (RXR) and have different physiological functions. […] To identify the compounds that activate PPAR-delta signaling, GeneBLAzer PPAR delta UAS-bla HEK293H cell line (Invitrogen, Carlsbad, CA, USA) containing a beta-lactamase reporter gene under the control of an Upstream Activator Sequence (UAS) was used to screen the Tox21 compound library. The cytotoxicity of the Tox21 compound library against the PPARd-bla cell line was tested in parallel by measuring the cell viability using CellTiter-Glo assay (Promega, Madison, WI) in the same wells.
Tox21 Assay Protocol Summary: PPARd-bla cells were dispensed at 3000 cells/6uL/well in 1536-well black wall/clear bottom plates using a Multidrop Combi (Thermo Fisher Scientific, Waltham, MA) dispenser. After the assay plates were incubated at 37 C and 5% CO2 for 5 h, 23 nL of compounds dissolved in DMSO, positive controls or DMSO only was transferred to the assay plate by a Pintool station (Kalypsys, San Diego, CA). The assay plates were incubated at 37C for 17 h. After 1 uL of LiveBLAzerTM B/G FRET substrate was added using a Bioraptr Flying Reagent Dispenser (FRD) workstation (Beckman Coulter, Indianapolis, IN, USA), the plates were incubated at room temperature for 2 h, and fluorescence intensity was measured by an Envision plate reader (PerkinElmer, Shelton, CT). For cell viability readout that measures cytotoxicity, 3 ul/well of CellTiter-Glo reagent was added into the assay plates using a Bioraptr FRD. After 30 min incubation at room temperature, the luminescence intensity in the plates was measured using a ViewLux plate reader (PerkinElmer).
On the technique in general: qHTS replaces the single test concentration by a dilution series.
For `COP(=S)(OC)Oc1ccc(SC)c(C)c1`, the Potency result is “inactive”.

On to `c1ccc2c(c1)CCCC2`, for which the Potency entry is “inactive”.

For `FC(F)(F)c1ccc(Cl)cc1`, the Potency entry is “inactive”.

In the case of `OCC(O)CCl` (stereo not given), the Potency result is “inactive”.

As for `CC[N+](=O)[O-]`, the Potency entry was “inactive”.

For `C[C@]12CC[C@H](O)CC1=CC[C@@H]1[C@@H]2CC[C@]2(C)C(=O)CC[C@@H]12`, the Potency entry was “inactive”.

Take `OCc1ccco1`: the Potency entry is “inactive”.

Consider `Nc1cccc(Cl)c1`, for which the Potency entry is “inactive”.

With `CC(C)(C)C(=O)CCl`, the Potency entry was “inactive”.

In the case of `C=CC(=O)OCCCCCC(C)C`, the Potency result is “inactive”.

For the molecule `CNc1cnn(-c2cccc(C(F)(F)F)c2)c(=O)c1Cl`, the Potency result was “inactive”.

As for `CC(=O)/C=C/c1ccccc1`, the Potency entry was “inactive”.

With `Cc1ccc(O)c(C)c1`, the Potency entry is “inactive”.

Regarding `COS(=O)(=O)OC`, the Potency entry is “inactive”.

Turning to `CN(C)NC(=O)CCC(=O)O`, the Potency entry was “inactive”.

Regarding `CCCCC(CC)C(=O)Cl` (stereo not given), the Potency result was “inactive”.

As for `CCNc1nc(Cl)nc(NC(C)C)n1`, the Potency result is “inactive”.

Regarding `C=CCN=C=S`, the Potency result was “inactive”.

As for `Cc1cccc(N)c1C`, the Potency entry is “inactive”.

Take `Cc1ccc(N=C=O)cc1N=C=O`: the Potency result was “inactive”.

Regarding `Nc1cc(Cl)cc(Cl)c1`, the Potency entry is “inactive”.

In the case of `CC(=O)C1CCOC1=O` (stereo not given), the Potency result is “inactive”.

`CCOc1ccc(N)cc1`: the Potency result is “inactive”.

With `Cc1cccc(C)c1N`, the Potency result was “inactive”.

Regarding `CSc1nnc(C(C)(C)C)c(=O)n1N`, the Potency result is “inactive”.

Regarding `N#Cc1cccc(C#N)c1`, the Potency entry was “inactive”.

Take `CCOP(=S)(OCC)Oc1ccc([N+](=O)[O-])cc1`: the Potency entry was “inactive”.

On to `COc1nc(NC(C)C)nc(NC(C)C)n1`, for which the Potency entry is “inactive”.

`ClCCOCCCl`: the Potency entry was “inactive”.

Turning to `CNC(=O)O/N=C(\SC)C(=O)N(C)C`, the Potency result is “inactive”.

Take `CNC(=O)O/N=C/C(C)(C)SC`: the Potency entry was “inactive”.

On to `CCCCCCCCCCCCCCCCCC(=O)O`, for which the Potency entry was “inactive”.

With `O=C(O)Cc1ccccc1`, the Potency result was “inactive”.

For the molecule `NNc1ccccc1`, the Potency entry was “inactive”.

As for `Cl/C=C/Cl`, the Potency entry was “inactive”.

On to `C=CC(=O)OCC(CC)CCCC` (stereo not given), for which the Potency entry was “inactive”.

On to `O=C(O)c1cc(Oc2ccc(C(F)(F)F)cc2Cl)ccc1[N+](=O)[O-]`, for which the Potency result is “inactive”.

On to `O=S(=O)(O)OOS(=O)(=O)O`, for which the Potency entry was “inactive”.

On to `CN(C)C(=O)C(c1ccccc1)c1ccccc1`, for which the Potency result was “inactive”.

In the case of `Nc1ncc([N+](=O)[O-])s1`, the Potency entry is “inactive”.
